Rows were chosen to be rich in hits. Some 2.9% of all compounds tested hit in one or more screens of this group.
MEKK2wt PB1 HTS: raises or lowers MEK5 binding to wildtype human MEKK2 PB1 domain. binding response (% of control), % at 10 µM. AID 1531. 290,000 compounds, 1.1% hits. Q9Y2U5. bead flow cytometry, Alexa488-MEK5 binding to MEKK2 WT; actives lie on both sides; in the data active = binding response below about 67% or above about 130%
MEKK2mut PB1 HTS: signal of MEK5 binding to mutant human MEKK2 PB1 domain; percent response, % at 10 µM; bead flow cytometry, Alexa488-MEK5 binding to MEKK2 mutant; AID 1530; 290,000 compounds, 0.35% hits; in the data active = percent response above about 24%, passing the limit was not always enough
MEKK3 PB1 HTS: MEKK3-MEK5 PB1 interaction, increase or decrease; 290,000 compounds, 1.4% hits; Q99759; binding response (% of control), % at 10 µM; bead-based flow cytometry, Alexa488-MEK5 binding to MEKK3; actives lie on both sides; 0 = blocked by unlabeled MEK5, 100 = vehicle;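 active = binding response more than 3 SD above or below the average of its plate-row segment, actives on both sides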;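 note: Alexa488 bead fluorescence after subtracting the streptavidin-only scavenger bead signal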
DNA FID counter: counter-screen for HCV NS3 helicase inhibitors: DNA intercalator displacement; DNA fluorescent intercalator displacement, fluorescence; inhibition, % at 7.9 µM; 290,000 compounds, 0.17% hits; AID 1845; in the data active = inhibition above about 37%;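 note: higher means more ethidium bromide displaced from hairpin DNA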
dFosB activator: mouse delta FosB homodimer activation | AID 493131 | P13346 | purified delta FosB, TAMRA-CDK5 oligo fluorescence polarization; percent of positive-control signal above neutral wells | activation, % at 25 µM | 340,000 compounds, 0.99% hits;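 active = mean activation above about 17%, with every replicate also reaching it, limit read from the data, passing the limit was not always enough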
Target sequence (P13346 whole entry, looked up): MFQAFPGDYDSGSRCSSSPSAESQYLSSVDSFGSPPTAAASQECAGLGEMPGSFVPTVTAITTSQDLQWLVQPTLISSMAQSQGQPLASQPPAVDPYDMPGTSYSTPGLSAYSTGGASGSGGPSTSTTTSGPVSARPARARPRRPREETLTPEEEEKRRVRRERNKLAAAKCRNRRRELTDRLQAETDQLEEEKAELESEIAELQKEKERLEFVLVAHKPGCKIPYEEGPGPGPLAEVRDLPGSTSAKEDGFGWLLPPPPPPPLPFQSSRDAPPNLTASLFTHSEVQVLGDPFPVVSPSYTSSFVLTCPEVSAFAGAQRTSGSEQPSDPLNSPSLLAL
MEKK2wt confirm: raises or lowers MEK5 binding to wildtype human MEKK2, retest. bead flow cytometry, Alexa488-MEK5 binding to MEKK2 WT; actives lie on both sides. binding response (% of control), % at 10 µM. 5,900 compounds, 2.4% hits. shares compounds with MEKK3 PB1 HTS; in the data active = binding response below about 16% or above about 210%; inactive = in between
MEKK2mut-MEK5: signal of MEK5 binding to mutant human MEKK2, retest | shares compounds with MEKK3 PB1 HTS | bead flow cytometry, Alexa488-MEK5 binding to MEKK2 mutant | percent response, % at 10 µM | 5,900 compounds, 2% hits; in the data active = percent response mostly above about 71%, no sharp cut-off; inactive = mostly below about 38%;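 note: higher means compound restores mutant binding toward wildtype level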
MEKK3 confirm: confirmation of inhibitors of MEK5 binding to human MEKK3; AID 1894; bead flow cytometry, Alexa488-MEK5 binding to MEKK3; hits give low values; shares compounds with MEKK3 PB1 HTS; binding response (% of control), % at 10 µM; 5,900 compounds, 1.8% hits;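 active = binding response below 72% of control, or above a set upper limit, though filed actives all read lower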;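 note: lower values mean stronger disruption of MEK5 binding to MEKK3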
Each line names hits and unclear results; the compound was inactive in the other large screens (follow-up assays come after a bar, where shown); [ ] = remark or other dose.

CCN(CC(=O)Nc1ccc(NC(C)=O)cc1)C(=O)c1n[nH]c(=O)c2ccccc12	MEKK3 PB1 HTS 55[inhibitor] | MEKK2wt confirm inactive | MEKK2mut-MEK5 inactive | MEKK3 confirm inactive
C/C(=N\Nc1cc(N2CCCCC2)nc(C)n1)c1ccc(Br)cc1	MEKK2wt PB1 HTS 183.0, MEKK2mut PB1 HTS 45.0 | MEKK2wt confirm inactive | MEKK2mut-MEK5 inactive | MEKK3 confirm inactive
CC(C)[C@H]1CN=C2N(C[C@H](C)NC(=O)CCC3CCCCC3)[C@H](Cc3ccc(O)cc3)CN21	none (no result: DNA FID counter)
CN(CC(=O)Nc1ccc(Cl)cc1)CC(=O)Nc1ccc(F)c(F)c1F	MEKK3 PB1 HTS 131.0 | MEKK2wt confirm inactive | MEKK2mut-MEK5 inactive | MEKK3 confirm inactive
COc1ccc(N2CCN(C(=O)CN(Cc3ccccc3)S(C)(=O)=O)CC2)cc1	MEKK3 PB1 HTS 55.0[inhibitor] | MEKK2wt confirm inactive | MEKK2mut-MEK5 inactive | MEKK3 confirm inactive
COc1ccc2c(c1)-c1c(ssc1=S)C(C)(C)N2S(=O)(=O)c1ccc(C)cc1	MEKK3 PB1 HTS 129.0 | MEKK2wt confirm inactive | MEKK2mut-MEK5 inactive | MEKK3 confirm inactive
COc1ccccc1N1CC(C(=O)NCC2COc3ccccc3O2)CC1=O (stereo unspecified)	none (no result: MEKK2wt PB1 HTS, MEKK2mut PB1 HTS, MEKK3 PB1 HTS, DNA FID counter)
Cc1ccc(NC(=O)CSc2nnc(NC(=O)C3CC3)s2)cc1C	none
CCCc1cc2c(=O)c(-c3ccccn3)c(C)oc2cc1O	MEKK3 PB1 HTS 75.0[inhibitor] | MEKK2wt confirm inactive | MEKK2mut-MEK5 inactive | MEKK3 confirm inactive
CCc1cccc(NC(=O)C2CCCN2S(=O)(=O)c2ccc3c(c2)n(C)c(=O)c(=O)n3C)c1 (stereo unspecified)	MEKK3 PB1 HTS 71.0[inhibitor] | MEKK2wt confirm inactive | MEKK2mut-MEK5 inactive | MEKK3 confirm inactive
CCn1c(/N=C/c2ccccc2NS(=O)(=O)c2ccc(C)cc2)nc2ccccc21	MEKK3 PB1 HTS 137.0 | MEKK2wt confirm inactive | MEKK2mut-MEK5 inactive | MEKK3 confirm inactive
S=c1[nH]nc(-c2ccc(Cl)cc2)n1CCCN1CCOCC1	MEKK2mut PB1 HTS 431 | MEKK2wt confirm inactive | MEKK2mut-MEK5 inactive | MEKK3 confirm inactive
O=C(Nc1nccs1)C(c1ccccc1)N1CCCC1 (stereo unspecified)	none
N#CC1=C(N)OC2=C(C(=O)CCC2)C12C(=O)N1CCCc3cccc2c31 (stereo unspecified)	none
CCCCCN(C(=O)CCC(=O)OC(C)C(=O)NCc1ccccc1)c1c(N)n(CCCC)c(=O)[nH]c1=O (stereo unspecified)	none (no result: MEKK2wt PB1 HTS, MEKK2mut PB1 HTS, MEKK3 PB1 HTS, DNA FID counter)
C#CCOCCOCCOCCNc1nc(N2CCOCC2)nc(N2CCN(C(=O)[C@H](C)n3cc(CCCN=C(N)N)nn3)CC2)n1	MEKK2wt PB1 HTS 2.0[inhibitor], MEKK3 PB1 HTS 1.0[inhibitor] | MEKK2wt confirm inactive | MEKK2mut-MEK5 inactive | MEKK3 confirm inactive
CSc1cccc(NC(=S)N2CCC(N(C)C(C)C)CC2)c1	MEKK3 PB1 HTS 50.0[inhibitor] | MEKK2wt confirm inactive | MEKK2mut-MEK5 inactive | MEKK3 confirm inactive
Cn1cc(C(=O)c2cccc(Cl)c2)cc1C#N	none
CCCCN(C)C(=O)Cn1c(=O)oc2cc(S(=O)(=O)N3CC(C)CC(C)C3)ccc21 (stereo unspecified)	MEKK3 PB1 HTS 132 | MEKK2wt confirm inactive | MEKK2mut-MEK5 inactive | MEKK3 confirm inactive
CC(=O)c1ccc(N2CCc3ccccc3C2)c([N+](=O)[O-])c1	MEKK3 PB1 HTS 72[inhibitor] | MEKK2wt confirm inactive | MEKK2mut-MEK5 inactive | MEKK3 confirm inactive
O=C(CC1N=C2c3ccccc3N=C(SCc3ccc(F)cc3)N2C1=O)NCc1ccco1 (stereo unspecified)	MEKK2wt PB1 HTS 2.0[inhibitor], MEKK3 PB1 HTS 2.0[inhibitor] | MEKK2wt confirm inactive | MEKK2mut-MEK5 inactive | MEKK3 confirm inactive
O=C(Nc1ccc(S(=O)(=O)Nc2nccs2)cc1)c1ccc(F)cc1	none
COc1ccc(Cn2c(SCc3ccc(C)cc3)nc3cc(OC)c(OC)cc3c2=N)cc1Cl	MEKK2wt PB1 HTS 212, MEKK2mut PB1 HTS 71, dFosB activator 59 | MEKK2wt confirm 208 | MEKK2mut-MEK5 80 | MEKK3 confirm inactive
Cc1ccc(NC(=O)CC2SCCNC2=O)cc1[N+](=O)[O-] (stereo unspecified)	none
CC(=O)Nc1ccc(/C=N/OCC(=O)Nc2ccc(C)cc2)cc1	none
Clc1cccc(Nc2nc(-c3ccncc3)nc3ccccc23)c1	none
CC1CCCCN1c1nnc(NC(=O)c2cc(-c3ccc(Br)cc3)on2)s1 (stereo unspecified)	none
Cc1nc(N2CCN(Cc3ccccc3)CC2)c(C#N)c2c1COC(C)(C)C2	MEKK3 PB1 HTS 79[inhibitor] | MEKK2wt confirm inactive | MEKK2mut-MEK5 inactive | MEKK3 confirm inactive
O=C(OCc1nc2ccccc2s1)c1ccc([N+](=O)[O-])o1	none
Cc1ccc(C(=O)N[C@H](C(=O)OCC(=O)NC2CCS(=O)(=O)C2)C(C)C)cc1 (stereo partly specified)	MEKK3 PB1 HTS 132.0 | MEKK2wt confirm inactive | MEKK2mut-MEK5 inactive | MEKK3 confirm inactive
O=C1[C@H](Cc2ccccc2)NCC=CC[C@H](c2ccco2)N1Cc1ccccc1	none (no result: MEKK2wt PB1 HTS, MEKK2mut PB1 HTS, MEKK3 PB1 HTS, DNA FID counter)
O=C(Cc1cc(C(=O)O)c2ccccc2n1)Nc1ccccc1	none
Cc1ccc(S(=O)(=O)NCCc2cccs2)cc1	MEKK3 PB1 HTS 128 | MEKK2wt confirm inactive | MEKK2mut-MEK5 inactive | MEKK3 confirm inactive
Cc1noc(C)c1NC(=O)Nc1ccc2c(c1)C(=O)N([C@H](C)CO)C[C@H](C)[C@@H](CN(C)C(=O)NC1CCCCC1)O2	none (no result: MEKK2wt PB1 HTS, MEKK2mut PB1 HTS, MEKK3 PB1 HTS, DNA FID counter)
Nc1nc(Cl)cc(Sc2ccc3ccccc3c2)n1	MEKK2mut PB1 HTS 26 | MEKK2wt confirm inactive | MEKK2mut-MEK5 inactive | MEKK3 confirm inactive
COc1ccc(/C=C/c2cc(C(F)(F)F)on2)cc1	MEKK3 PB1 HTS 50.0[inhibitor] | MEKK2wt confirm inactive | MEKK2mut-MEK5 inactive | MEKK3 confirm inactive
CC(=O)c1ccc(N2CCN(c3ncccn3)CC2)c([N+](=O)[O-])c1	none
O=C1C2C3C=CC(C3)C2C(=O)N1c1ccccc1 (stereo unspecified)	none
CC(C)(C)c1ccc(OCC(O)CN2CCN(C(=O)c3ccccc3)CC2)cc1 (stereo unspecified)	none
COc1ccc(OC)c(N2Cc3cc(C)c(C)cc3C2)c1	MEKK2wt PB1 HTS 10[inhibitor], MEKK3 PB1 HTS 8.0[inhibitor] | MEKK2wt confirm inactive | MEKK2mut-MEK5 inactive | MEKK3 confirm inactive
O=C(NCCc1nc2ccccc2[nH]1)/C(=C/c1ccc(F)cc1)NC(=O)c1ccco1	none
COc1ccc(CNC(=O)CN(Cc2ccc(OC)cc2)C(=O)c2csnn2)cc1	none

Screens as filed in PubChem BioAssay.
